ALOX12 inh – ALOX12 (human) lipoxygenase inhibition; P18054; purified 12hLO, xylenol orange hydroperoxide absorbance; Potency, µM (doses to about 108 µM), for the others: at the highest dose activity change, negative = inhibition, hits mostly inhibitors; hit rate 1.1% among 580,000; AID 1671190; note: potency is the fitted concentration of half-maximal effect
Target sequence (P18054 whole entry, looked up): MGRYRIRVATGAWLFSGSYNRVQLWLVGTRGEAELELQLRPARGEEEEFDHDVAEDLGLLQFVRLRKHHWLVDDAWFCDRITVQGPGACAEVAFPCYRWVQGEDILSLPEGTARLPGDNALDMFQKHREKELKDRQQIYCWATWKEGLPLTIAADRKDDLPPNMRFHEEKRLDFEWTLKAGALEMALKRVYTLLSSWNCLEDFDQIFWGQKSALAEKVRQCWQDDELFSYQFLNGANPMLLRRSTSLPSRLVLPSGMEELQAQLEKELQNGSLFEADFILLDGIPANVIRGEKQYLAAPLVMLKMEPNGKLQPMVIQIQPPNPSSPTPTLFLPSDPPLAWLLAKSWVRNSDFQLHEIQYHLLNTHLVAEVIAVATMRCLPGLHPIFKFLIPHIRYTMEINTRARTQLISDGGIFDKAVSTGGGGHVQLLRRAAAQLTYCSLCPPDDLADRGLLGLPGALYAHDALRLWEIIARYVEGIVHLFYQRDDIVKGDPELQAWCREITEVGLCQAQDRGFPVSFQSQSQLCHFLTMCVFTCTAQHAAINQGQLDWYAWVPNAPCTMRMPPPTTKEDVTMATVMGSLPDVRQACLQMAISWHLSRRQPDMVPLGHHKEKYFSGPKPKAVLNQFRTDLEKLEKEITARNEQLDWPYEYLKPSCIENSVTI
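Purified human 12hLO (150 nM final) in 25 mM Hepes, 0.01% Triton X-100, pH 7.0 was preincubated 15 min at room temperature with compound. Then 40 uM arachidonic acid was added, 30 min. Hydroperoxide was read by Fe-XO absorbance ratio 573/405 nm.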
TDP1 cell noCPT – qHTS for Inhibitors of human tyrosyl-DNA phosphodiesterase 1 (TDP1): qHTS in cells in absence of CPT; DT40 Tdp1-/- hTDP1 cells, no CPT, ATP luminescence, 48 h; Potency, µM (doses to about 46.2 µM), for inactives: top-dose activity change, negative = growth inhibition, actives largely listed as inhibitors; hit rate 15% among 420,000; note: potency is the fitted concentration of half-maximal effect; nearly all actives have a fitted effect of over 55% in size
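Growth of hTDP1-complemented DT40 Tdp1-knockout cells is measured by ATP luminescence after at least 48 hr compound exposure at 37 °C, with DMSO substituting for the 20 nM CPT used in the parallel screen.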
HT1080-NT tox – kills 2HG-producing HT-1080-NT fibrosarcoma cells. hit rate 1.6% among 360,000. Potency, µM (doses to about 46.1 µM), for the others: top-dose activity, negative = less viability, hits mostly cytotoxic. HT-1080-NT fibrosarcoma viability, CellTiter-Glo ATP luminescence, 48 h. AID 686970;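 note: NT is the 2HG producing partner of a matched IDH1 knockdown line; potency is the fitted concentration of half-maximal effect; 0% = DMSO-treated cells and -100% = media-only wells without cells; nearly all actives have a fitted effect of over 55% in size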
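750 cells/well, RPMI + 5% FBS; 2 h settle, compound pin-transfer, 48 h at 37 degrees C. CellTiter-Glo 10 min RT, luminescence. Normalized to DMSO and media-only wells.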
DT40 TDP1 CPT – DT40-hTDP1 cell growth loss with CPT | chicken DT40 Tdp1-/-;hTDP1 cells + 20 nM CPT, ATP luminescence, 48 h | Potency, µM (series often up to 46.2 µM), inactives show at the top dose activity change, negative = growth inhibition, hits mostly inhibitors | hit rate 12% among 420,000; note: potency is the fitted concentration of half-maximal effect; nearly all actives have a fitted effect of over 55% in size
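Cell growth measured by CellTiter-Glo luminescence after a minimum 48 h, 37 C compound exposure with 20 nM CPT in Tdp1-knockout DT40 cells stably expressing hTDP1, seeded 400/well; qHTS titration format.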
IL1B secr inh – blocks inflammasome-driven IL-1 beta release; THP-1 LPS/ATP IL-1B secretion, AlphaLISA, 16 h; active compounds read low; activity change, % at 57.5 µM; hit rate 4.7% among 360,000; AID 743279; in the data active = activity change below about -50%; inconclusive = mostly about -30% to -49%
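THP-1 cells pretreated 1 hr with compounds (up to 57.5 uM final), then stimulated with LPS (250 ng/mL final) plus ATP (1.25 mM final); secreted IL-1B measured by AlphaLISA after 16 hr, decreased signal indicating inhibition.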
HT1080 IDH1KD tx – HT-1080 IDH1 knockdown cell toxicity (counter line); HT-1080 IDH1 knockdown viability, ATP luminescence, 48 h; Potency, µM (titrated, usually from 46.1 µM), for inactives: at the highest dose activity, negative = toxicity, hits mostly cytotoxic; hit rate 2% among 360,000; AID 686971;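 note: potency is the fitted concentration of half-maximal effect; 0% = DMSO wells and -100% = cell-free medium wells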
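CellTiter-Glo luminescence after 48 h compound exposure at 37 degrees C of IDH1-knockdown HT-1080 cells in 5% FBS RPMI. %Activity scaled between DMSO wells and cell-free media wells, with curves fitted and assigned curve classes.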
Starred values were filed as active, the others as inactive; i = inactive; ? = inconclusive; · = not tested or not shown; ! = a repeat was not active; [ ] = another dose, or the depositor's remark. The full list was thinned out, with hits kept by preference. Unless noted, calls come from the whole dose curve; as a rule, active = well fitted curve in the direction sought with a large enough effect; inconclusive = small, poorly fitted or top-dose-only effect, or another doubt; inactive = no such curve, though single readings can be large; an effect the other way counts as inactive or inconclusive. Unless noted, % is set by controls: 0 for no effect and ±100 for the full control effect.

SMILES | ALOX12 inh | TDP1 cell noCPT | HT1080-NT tox | DT40 TDP1 CPT | IL1B secr inh | HT1080 IDH1KD tx
Cc1oc2c(c1C(=O)N1CCN(C3CCCC3)CC1)CN(Cc1cccc(F)c1)CC2 | 8.9µM* | · | · | · | · | ·
COc1ccc(-c2nc(CCl)cs2)cc1 | ? | 5.8µM* | -5% | 8.2µM* | 0 | 1%
CCC(C)(C)c1ccc(Oc2ccc(NC(=O)/C=C/c3ccc(Cl)cc3Cl)cc2)cc1 | 11% | · | · | · | · | ·
Fc1ccc(/C=N/Nc2ccc(F)cc2)cc1 | 2.2µM* | · | · | · | · | ·
CCOC(=O)N1CCN(Cc2cc(=O)oc3cc(C)ccc23)CC1 | 2% | · | · | · | · | ·
Cc1ccc(NC(=S)NNS(=O)(=O)c2ccc3ccccc3c2)cc1Cl | 40µM* | -7% | 10% | 17% | 4 | 13%
COc1cccc(CNC(=O)c2cnc3sc(N4CCCC4)nn3c2=O)c1OC | 0% | -15% | · | 3% | · | ·
O=C(NCc1ccc(F)cc1F)c1ccc(N2CC3CC(C2)[C@H]2CCCC(=O)N2C3)nc1 (stereo partly drawn) | 37% | · | · | · | · | ·
Cc1ccc(CC(=O)N(Cc2nc(-c3ccc(C)cc3)no2)C(C)C)cc1 | ? | 23µM* | · | ? | · | ·
CCCCC1Cc2[nH]c(=S)[nH]c(=O)c2C(c2cccc3ccccc23)O1 (stereo not drawn) | 13µM* | ? | -24% | -15% | 26 | ?
Cc1ccc(-c2noc(-c3cc(-c4ccc(F)cc4)n[nH]3)n2)cc1 | -13% | ? | · | -12% | · | ·
Cc1sc(NC(=O)C2c3ccccc3Oc3ccccc32)c(C(=O)OC(C)C)c1C | -6% | ? | · | 18µM* | · | ·
C[C@@H]1CN([C@@H](C)CO)C(=O)Cc2cc(NC(=O)Nc3ccc(F)cc3)ccc2O[C@@H]1CN(C)Cc1ccc(Cl)c(Cl)c1 | ? | 15µM* | 18µM* | ? | -54* | ?
O=C(NCCN1CCC(n2c(=O)[nH]c3ccccc32)CC1)c1ccc(C(F)(F)F)cc1C(F)(F)F | -63% | 4.6µM* | -4% | 5.8µM* | -28 | 0%
O=C(c1cc(F)cc(F)c1)N1CCOc2ccccc21 | 8% | · | · | · | · | ·
CSc1cccc(NC(=O)N2CCC(OC3CCN(Cc4ccccc4)CC3)CC2)c1 | 8% | · | · | · | · | ·
O=C(CC1C(=O)Nc2nc(SCc3ccccc3)nn21)Nc1cccc(C(F)(F)F)c1 (stereo not drawn) | 3% | · | · | · | · | ·
COc1cc2ccc(=O)oc2c(O)c1O | 50% | ? | -1% | 21µM*! | 50 | -9%
CC(C)Cc1cc(C(=O)NCc2noc(-c3c(F)cccc3F)n2)no1 | 23% | · | · | · | · | ·
CCOc1ccc(NS(=O)(=O)c2ccsc2C(=O)OC)cc1 | 5% | · | · | · | · | ·
CCN(CC)S(=O)(=O)c1ccc(NC(=O)C2CCCN(C(=O)c3ccc(Cl)cc3)C2)cc1 (stereo not drawn) | ? | 23µM* | -5% | 16µM* | -9 | -3%
COc1ccc(C2C=C(c3ccc(C)c(C)c3)Nc3ncnn32)c(OC)c1OC (stereo not drawn) | 7% | 5.2µM* | ? | 8.2µM* | -14 | ?
O=C1CN(S(=O)(=O)c2ccc(Br)cc2)c2ccccc2N1 | -6% | -5% | 0% | -6% | -14 | -11%
COc1ccc(C(CC(=O)Nc2ccccc2OC)n2cccc2)cc1 (stereo not drawn) | -13% | 10µM* | -5% | 16µM* | -4 | -6%
COc1cc(CNC(=O)c2cc3cccc(OC)c3oc2=O)ccc1OC(F)F | -7% | · | · | · | · | ·
SMILES | ALOX12 inh | TDP1 cell noCPT | HT1080-NT tox | DT40 TDP1 CPT | IL1B secr inh | HT1080 IDH1KD tx
CCC(=O)N1Cc2ccccc2CC2(CCN(Cc3cccnc3)C2)C1 (stereo not drawn) | 6%[6.33 µM] | · | · | · | · | ·
COc1ccc(-c2cc(=Nc3ccc(C(=O)O)cc3)c3cc(C)ccc3o2)cc1 | -15% | -26% | -5% | -18% | -22 | -29%
COc1c(C2=CC(=O)N(C)C2=O)c2c(n1C)C(=O)c1ccccc1C2=O | ? | 0.58µM* | · | 0.52µM* | · | ·
Cc1cccc(-n2ncc3c(Nc4c(C)cc(C)cc4C)ncnc32)c1 | -14% | 4.6µM* | · | 3.3µM* | · | ·
C[C@H](CO)N1C[C@H](C)[C@@H](CN(C)C(=O)Nc2ccccc2)Oc2ccc(NC(=O)Nc3ccc(C(F)(F)F)cc3)cc2C1=O | -9% | ? | -27% | ? | -10 | ?
COc1cccc(-c2ccc3c(N)c(C(=O)c4ccc(Cl)cc4)sc3n2)c1 | -19% | 7.3µM* | · | 8.2µM* | · | ·
COc1cc(OC)c(OC)cc1C=Cc1ccc2ccccc2n1 | ? | 15µM* | ? | 16µM* | -19 | ?
COc1ccc(-n2c(=O)/c(=C\c3cccs3)s/c2=C(/C#N)C(=O)N2CCN(C)CC2)cc1 | ? | 23µM* | ? | -26% | 25 | ?
COc1cccc(N2CCN(C(=O)c3cn(Cc4ccccc4)nc3-c3cccnc3)CC2)c1 | 0% | 2.1µM* | 5.8µM* | 2.6µM* | 71 | 3.3µM*
O=S(=O)(Nc1ccc2c(c1)nc1n2CCN(Cc2ccccc2)C1)c1ccc(Cl)cc1 | -18% | 15µM* | -24% | 18µM* | -55* | -27%
Cc1onc(-c2ccccc2)c1C(=O)NC(=S)NNC(=O)c1ccc(O)cc1 | ? | 13µM* | -15% | ? | 61 | ?
CN(C)CCN(C(=O)c1ccc2c(c1)CCCC2)c1nc2cc3c(cc2s1)OCCO3 | ? | 29µM* | 1% | ? | -58* | 1%
COC(=O)c1ccccc1NC(=O)COC(=O)c1ccccc1N=Nc1ccc(N(C)C)cc1 | -17% | 16µM* | -2% | 16µM* | 0 | -5%
CCOc1ccc2nc(NC(=O)C3CCN(C(=O)c4ccco4)CC3)sc2c1 | ? | ? | -20% | ? | ? | -16%
COC(=O)c1ccccc1NC(=S)NC(NC(=O)c1ccccc1[N+](=O)[O-])C(Cl)(Cl)Cl (stereo not drawn) | ? | -15% | -9% | 0% | 40 | 1%
COc1cccc(CN(C)CC(C#N)CCC#N)c1OC (stereo not drawn) | 3% | · | · | · | · | ·
CCOC(=O)c1ccc(N2CCN(c3ccccc3OC)CC2)c(NC(=O)Nc2ccc(CC)cc2)c1 | -56% | ? | · | ? | · | ·
COC(=O)CCCNC(=O)[C@@H]1[C@@H](NC(=O)NC2CCCCC2)CCN1C(=O)CC(C)(C)C | 20% | · | · | · | · | ·
Cc1c(C(=O)OC2CCCCC2)[nH]c2c1C(=O)CC(c1ccc(C(C)(C)C)cc1)C2 (stereo not drawn) | 3% | 18µM* | · | 21µM* | · | ·

Bioassay records from PubChem.
